# T1: RARA 175-421 Hormone_recep (domain begin residue: 175, domain end residue: 421), P10276
# T1 chain: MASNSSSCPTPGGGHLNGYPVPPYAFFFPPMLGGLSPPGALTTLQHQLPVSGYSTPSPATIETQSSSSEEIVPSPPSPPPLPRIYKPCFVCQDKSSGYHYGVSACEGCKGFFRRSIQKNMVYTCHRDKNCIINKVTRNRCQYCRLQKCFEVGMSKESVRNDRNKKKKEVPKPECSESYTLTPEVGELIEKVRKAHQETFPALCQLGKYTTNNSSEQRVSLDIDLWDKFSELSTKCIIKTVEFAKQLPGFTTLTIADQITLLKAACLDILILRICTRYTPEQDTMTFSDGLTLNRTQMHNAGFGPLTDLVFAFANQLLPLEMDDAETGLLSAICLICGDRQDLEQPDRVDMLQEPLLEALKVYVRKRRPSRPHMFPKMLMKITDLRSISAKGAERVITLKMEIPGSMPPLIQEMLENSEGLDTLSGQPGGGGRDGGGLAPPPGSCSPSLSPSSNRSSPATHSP
# T2: RBM17 298-401 RRM_1 (domain begin residue: 298, domain end residue: 401), Q96I25
# T2 chain: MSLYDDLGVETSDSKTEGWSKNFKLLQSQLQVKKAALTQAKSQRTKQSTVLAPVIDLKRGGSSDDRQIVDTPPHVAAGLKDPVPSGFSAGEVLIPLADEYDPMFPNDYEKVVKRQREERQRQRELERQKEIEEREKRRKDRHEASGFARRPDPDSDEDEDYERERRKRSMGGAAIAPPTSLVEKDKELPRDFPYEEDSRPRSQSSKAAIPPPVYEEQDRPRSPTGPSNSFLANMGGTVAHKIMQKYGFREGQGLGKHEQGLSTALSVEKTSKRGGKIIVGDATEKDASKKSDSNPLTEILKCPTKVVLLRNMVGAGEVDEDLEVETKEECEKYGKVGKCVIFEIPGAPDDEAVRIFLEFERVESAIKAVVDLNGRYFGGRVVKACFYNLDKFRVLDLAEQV
# T3: RXRB 298-533 Hormone_recep (domain begin residue: 298, domain end residue: 533), P28702
# T3 chain: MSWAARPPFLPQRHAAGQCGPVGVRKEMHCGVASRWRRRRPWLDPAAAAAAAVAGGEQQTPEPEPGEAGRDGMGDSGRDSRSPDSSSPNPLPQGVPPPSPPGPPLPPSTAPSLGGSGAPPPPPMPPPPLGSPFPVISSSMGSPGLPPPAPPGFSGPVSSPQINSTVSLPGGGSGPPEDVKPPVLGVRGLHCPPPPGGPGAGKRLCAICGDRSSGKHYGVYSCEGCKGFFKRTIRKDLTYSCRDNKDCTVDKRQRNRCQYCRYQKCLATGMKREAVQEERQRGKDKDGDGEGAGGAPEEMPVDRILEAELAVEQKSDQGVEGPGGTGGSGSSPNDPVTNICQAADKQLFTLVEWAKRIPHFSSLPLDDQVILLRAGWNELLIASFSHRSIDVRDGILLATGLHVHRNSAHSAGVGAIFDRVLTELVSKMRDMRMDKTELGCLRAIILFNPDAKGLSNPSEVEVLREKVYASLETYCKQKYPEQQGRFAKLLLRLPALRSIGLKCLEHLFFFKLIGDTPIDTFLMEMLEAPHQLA
# T4: S100A11 5-105 S_100+EF-hand_1 (domain begin residue: 5, domain end residue: 105), P31949
# T4 chain: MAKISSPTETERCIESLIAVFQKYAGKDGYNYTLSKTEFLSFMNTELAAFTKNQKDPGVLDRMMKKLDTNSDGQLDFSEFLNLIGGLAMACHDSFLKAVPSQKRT
# T5: RARG 183-417 Hormone_recep (domain begin residue: 183, domain end residue: 417), P13631
# T5 chain: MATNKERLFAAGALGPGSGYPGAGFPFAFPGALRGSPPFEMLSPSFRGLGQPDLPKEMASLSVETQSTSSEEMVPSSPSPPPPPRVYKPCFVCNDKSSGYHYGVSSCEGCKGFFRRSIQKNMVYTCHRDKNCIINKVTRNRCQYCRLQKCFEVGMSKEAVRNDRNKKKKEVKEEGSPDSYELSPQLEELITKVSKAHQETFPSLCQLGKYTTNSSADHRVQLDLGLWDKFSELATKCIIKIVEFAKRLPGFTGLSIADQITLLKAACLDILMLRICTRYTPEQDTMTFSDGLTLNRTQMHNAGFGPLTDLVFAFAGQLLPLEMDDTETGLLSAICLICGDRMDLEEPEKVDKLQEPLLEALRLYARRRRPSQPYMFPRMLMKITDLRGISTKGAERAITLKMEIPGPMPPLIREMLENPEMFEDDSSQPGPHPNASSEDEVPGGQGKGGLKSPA
# T6: RORB 212-470 Hormone_recep (domain begin residue: 212, domain end residue: 470), Q92753
# T6 chain: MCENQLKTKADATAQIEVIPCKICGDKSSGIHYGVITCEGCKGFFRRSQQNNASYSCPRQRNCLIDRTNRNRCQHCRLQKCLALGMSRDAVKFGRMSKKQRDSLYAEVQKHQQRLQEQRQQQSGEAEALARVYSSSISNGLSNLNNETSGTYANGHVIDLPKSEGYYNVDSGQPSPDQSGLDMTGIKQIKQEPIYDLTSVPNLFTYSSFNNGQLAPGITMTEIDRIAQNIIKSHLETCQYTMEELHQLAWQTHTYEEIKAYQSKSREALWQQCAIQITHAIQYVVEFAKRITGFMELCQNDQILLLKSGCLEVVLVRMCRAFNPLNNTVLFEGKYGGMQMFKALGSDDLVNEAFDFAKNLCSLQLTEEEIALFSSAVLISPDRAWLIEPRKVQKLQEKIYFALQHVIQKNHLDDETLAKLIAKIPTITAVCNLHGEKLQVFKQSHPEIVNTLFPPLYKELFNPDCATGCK
# T7: SFN 1-236 14-3-3 (domain begin residue: 1, domain end residue: 236), P31947
# T7 chain: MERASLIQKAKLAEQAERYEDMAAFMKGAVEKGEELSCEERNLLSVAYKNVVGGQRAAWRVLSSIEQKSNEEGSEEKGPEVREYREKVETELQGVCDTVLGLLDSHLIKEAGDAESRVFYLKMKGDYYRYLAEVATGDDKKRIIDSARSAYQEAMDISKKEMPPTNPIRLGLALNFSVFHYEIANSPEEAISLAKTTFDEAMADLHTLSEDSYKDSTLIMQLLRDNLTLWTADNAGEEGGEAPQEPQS
# How the values were obtained:
# Test in all cases: phage ELISA signal ratio (GST-PRM binding over GST background); higher = stronger binding of peptide-phage to the PRM
# [1] = target: RBBP5 2-538 WD40 (domain begin residue: 2, domain end residue: 538), Q15291
# How it was run: (§1)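 Each value is the phage ELISA signal on the glutathione S-transferase (GST)-domain fusion divided by the signal on GST alone. Human peptide recognition domains were expressed in 96-well plates, fused to the C-terminus of GST, and selected against an M13 phage library carrying randomized, cysteine-free, glycine-flanked hexadecapeptides on the gene-8 major coat protein. After five selection rounds, approximately 48 individual clones from rounds 4 and 5 were tested by phage ELISA, and positive clones were sequenced.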
# [2] = target: RANBP1 39-170 Ran_BP1 (domain begin residue: 39, domain end residue: 170), P43487
# How it was run: as §1
# [3] = target: T1, RARA 175-421 Hormone_recep (domain …
# How it was run: as §1
# [4] = target: RPA1 2-121 Rep-A_N (domain begin residue: 2, domain end residue: 121), P27694
# How it was run: as §1
# [5] = target: T2, RBM17 298-401 RRM_1 (domain begin …
# How it was run: as §1
# [6] = target: RPA2 202-270 RPA_C (domain begin residue: 202, domain end residue: 270), P15927
# How it was run: as §1
# [7] = target: RANBP2 1184-1310 Ran_BP1 (domain begin residue: 1184, domain end residue: 1310)
# How it was run: as §1
# [8] = target: T3, RXRB 298-533 Hormone_recep (domain …
# How it was run: as §1
# [9] = target: RANBP2 2924-3050 Ran_BP1 (domain begin residue: 2924, domain end residue: 3050)
# How it was run: as §1
# [10] = target: SETD1A 2-220 RRM_1 (domain begin residue: 2, domain end residue: 220), O15047
# How it was run: as §1
# [11] = target: T4, S100A11 5-105 S_100+EF-hand_1 (domain …
# How it was run: as §1
# [12] = target: T5, RARG 183-417 Hormone_recep (domain …
# How it was run: as §1
# [13] = target: T6, RORB 212-470 Hormone_recep (domain …
# How it was run: as §1
# [14] = target: T7, SFN 1-236 14-3-3 (domain begin residue: …
# How it was run: as §1
# RPA1 2-121 Rep-A_N (domain begin residue: 2, domain end residue: 121), P27694, sequence (P27694 whole entry): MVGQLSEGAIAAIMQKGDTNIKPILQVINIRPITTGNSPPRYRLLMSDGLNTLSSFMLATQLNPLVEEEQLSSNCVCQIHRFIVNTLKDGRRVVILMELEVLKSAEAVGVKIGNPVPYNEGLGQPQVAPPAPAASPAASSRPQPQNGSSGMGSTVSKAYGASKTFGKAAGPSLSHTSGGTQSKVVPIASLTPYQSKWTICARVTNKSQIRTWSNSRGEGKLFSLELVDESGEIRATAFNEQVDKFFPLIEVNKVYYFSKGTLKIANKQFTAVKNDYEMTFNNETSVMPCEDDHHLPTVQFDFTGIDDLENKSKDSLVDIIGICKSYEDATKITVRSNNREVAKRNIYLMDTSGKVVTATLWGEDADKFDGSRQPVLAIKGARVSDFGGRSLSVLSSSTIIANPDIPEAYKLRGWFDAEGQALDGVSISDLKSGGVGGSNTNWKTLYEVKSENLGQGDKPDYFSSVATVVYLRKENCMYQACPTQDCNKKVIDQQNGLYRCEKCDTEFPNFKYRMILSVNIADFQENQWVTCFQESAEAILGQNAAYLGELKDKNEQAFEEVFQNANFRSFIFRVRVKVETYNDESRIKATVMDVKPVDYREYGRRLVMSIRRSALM
# RANBP1 39-170 Ran_BP1 (domain begin residue: 39, domain end residue: 170), P43487, sequence (P43487 whole entry): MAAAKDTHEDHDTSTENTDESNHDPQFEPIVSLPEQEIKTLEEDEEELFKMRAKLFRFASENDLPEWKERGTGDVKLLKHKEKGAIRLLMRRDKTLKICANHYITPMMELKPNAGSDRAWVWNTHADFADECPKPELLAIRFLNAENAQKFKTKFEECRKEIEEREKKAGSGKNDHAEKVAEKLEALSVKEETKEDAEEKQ
# SETD1A 2-220 RRM_1 (domain begin residue: 2, domain end residue: 220), O15047, sequence (O15047 whole entry): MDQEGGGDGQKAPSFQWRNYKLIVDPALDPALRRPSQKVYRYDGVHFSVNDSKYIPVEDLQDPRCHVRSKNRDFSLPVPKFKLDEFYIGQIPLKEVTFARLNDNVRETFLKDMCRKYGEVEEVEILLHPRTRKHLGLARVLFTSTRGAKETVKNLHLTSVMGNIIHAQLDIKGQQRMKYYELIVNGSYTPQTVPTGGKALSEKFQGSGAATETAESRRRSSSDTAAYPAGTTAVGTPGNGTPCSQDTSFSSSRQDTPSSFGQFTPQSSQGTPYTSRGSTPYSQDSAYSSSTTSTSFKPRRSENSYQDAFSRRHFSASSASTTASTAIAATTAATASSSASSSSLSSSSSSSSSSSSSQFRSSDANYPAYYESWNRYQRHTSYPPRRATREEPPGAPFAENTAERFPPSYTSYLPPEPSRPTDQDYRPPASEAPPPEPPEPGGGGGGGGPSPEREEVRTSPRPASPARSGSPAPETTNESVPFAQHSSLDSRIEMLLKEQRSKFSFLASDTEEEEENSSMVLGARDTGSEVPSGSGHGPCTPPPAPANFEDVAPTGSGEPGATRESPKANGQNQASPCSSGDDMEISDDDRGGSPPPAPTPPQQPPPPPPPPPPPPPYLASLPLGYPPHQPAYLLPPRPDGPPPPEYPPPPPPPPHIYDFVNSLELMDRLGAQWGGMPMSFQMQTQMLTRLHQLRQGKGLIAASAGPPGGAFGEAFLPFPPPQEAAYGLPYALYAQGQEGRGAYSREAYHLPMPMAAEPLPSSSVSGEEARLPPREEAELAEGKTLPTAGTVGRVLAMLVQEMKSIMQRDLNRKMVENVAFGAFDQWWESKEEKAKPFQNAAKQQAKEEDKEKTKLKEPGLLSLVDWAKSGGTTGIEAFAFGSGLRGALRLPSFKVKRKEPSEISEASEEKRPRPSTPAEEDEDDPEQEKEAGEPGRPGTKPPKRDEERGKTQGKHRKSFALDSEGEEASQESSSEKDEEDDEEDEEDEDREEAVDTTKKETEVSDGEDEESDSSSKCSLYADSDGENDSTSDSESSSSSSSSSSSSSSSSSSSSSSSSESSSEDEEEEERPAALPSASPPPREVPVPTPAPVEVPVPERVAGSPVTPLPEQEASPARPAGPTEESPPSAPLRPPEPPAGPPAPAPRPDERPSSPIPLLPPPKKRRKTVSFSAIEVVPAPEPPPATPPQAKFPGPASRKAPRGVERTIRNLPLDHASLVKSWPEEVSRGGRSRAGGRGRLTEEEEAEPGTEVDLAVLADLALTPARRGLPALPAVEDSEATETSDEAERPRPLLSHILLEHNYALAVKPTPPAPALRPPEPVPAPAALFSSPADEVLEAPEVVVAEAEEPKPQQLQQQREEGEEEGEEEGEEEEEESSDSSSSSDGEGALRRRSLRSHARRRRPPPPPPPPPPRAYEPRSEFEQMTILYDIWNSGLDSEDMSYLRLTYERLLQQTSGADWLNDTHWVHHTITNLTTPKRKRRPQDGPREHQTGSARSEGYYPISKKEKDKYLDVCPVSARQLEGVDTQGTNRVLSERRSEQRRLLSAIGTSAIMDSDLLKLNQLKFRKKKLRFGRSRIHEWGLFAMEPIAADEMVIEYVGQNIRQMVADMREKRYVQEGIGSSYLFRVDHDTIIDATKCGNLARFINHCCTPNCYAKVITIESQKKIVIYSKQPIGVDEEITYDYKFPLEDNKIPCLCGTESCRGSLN
# RBBP5 2-538 WD40 (domain begin residue: 2, domain end residue: 538), Q15291, sequence (Q15291 whole entry, the tested form may be a part): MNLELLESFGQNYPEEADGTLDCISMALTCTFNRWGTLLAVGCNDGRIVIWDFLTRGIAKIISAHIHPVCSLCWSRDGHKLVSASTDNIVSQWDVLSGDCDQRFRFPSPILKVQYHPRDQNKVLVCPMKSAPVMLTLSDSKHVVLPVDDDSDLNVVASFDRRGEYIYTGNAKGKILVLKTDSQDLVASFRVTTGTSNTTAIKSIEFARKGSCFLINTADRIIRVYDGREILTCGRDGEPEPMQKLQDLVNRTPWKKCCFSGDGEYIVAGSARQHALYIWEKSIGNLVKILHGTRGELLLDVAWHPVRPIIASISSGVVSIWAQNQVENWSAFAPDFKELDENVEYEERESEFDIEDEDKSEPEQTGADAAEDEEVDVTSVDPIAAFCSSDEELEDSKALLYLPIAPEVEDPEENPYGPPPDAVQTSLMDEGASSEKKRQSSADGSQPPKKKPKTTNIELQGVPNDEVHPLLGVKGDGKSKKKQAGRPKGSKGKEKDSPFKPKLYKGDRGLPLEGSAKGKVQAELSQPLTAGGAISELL
# RPA2 202-270 RPA_C (domain begin residue: 202, domain end residue: 270), P15927, sequence (P15927 whole entry): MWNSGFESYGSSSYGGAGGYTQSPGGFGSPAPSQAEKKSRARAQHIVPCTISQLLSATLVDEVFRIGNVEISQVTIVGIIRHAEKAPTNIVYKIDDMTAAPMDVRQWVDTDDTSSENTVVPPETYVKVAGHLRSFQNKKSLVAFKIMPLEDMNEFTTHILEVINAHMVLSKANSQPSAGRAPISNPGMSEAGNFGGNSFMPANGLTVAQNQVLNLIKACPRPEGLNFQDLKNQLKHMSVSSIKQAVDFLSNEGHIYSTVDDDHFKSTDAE
binder,measurement,setting,value
IFYWDFESQTWTMSAP,phage ELISA signal ratio,[1],3.49
WMMTLPPDMPGEWQVV,phage ELISA signal ratio,[2],11
WPEYMSWDDAYWMTML,phage ELISA signal ratio,[3],4.17
PQWWHNMPALPDDIIH,phage ELISA signal ratio,[2],14.7
VSWWDDGLVYDWMSEF,phage ELISA signal ratio,[4],16.5
VWEDWTYMEDWEMMVF,phage ELISA signal ratio,[4],14.3
AQMAPRWDQMQPVMVE,phage ELISA signal ratio,[5],5.16
WQWNGVWPDIIWVQVE,phage ELISA signal ratio,[6],7.24
WADEWEAPFVWKMQEV,phage ELISA signal ratio,[7],3.11
TPTDTAESIWEMYKKM,phage ELISA signal ratio,[8],28
RQSQLQMWIWDATQDE,phage ELISA signal ratio,[3],3.71
FDVPLPLEHDWWTSWV,phage ELISA signal ratio,[9],3.39
YNFPMDWDQIPITWPQ,phage ELISA signal ratio,[10],6.17
HMAWDVIWDNIYLADS,phage ELISA signal ratio,[10],4.42
MEQWWHGEDIMWHWWE,phage ELISA signal ratio,[11],3.64
DEELWAAPFTWGPVLE,phage ELISA signal ratio,[7],4.84
ESNEMWEWVMNQAHVW,phage ELISA signal ratio,[8],11.2
PYGPFKSFEYMDIQRT,phage ELISA signal ratio,[12],26.7
MWGGEDDLVQAWLEQF,phage ELISA signal ratio,[4],9.46
TDMEYWEPFTDEELSM,phage ELISA signal ratio,[4],10
WEHHGWWTFWEEAPEQ,phage ELISA signal ratio,[13],4.7
LDHMNWPEHDWLWATM,phage ELISA signal ratio,[8],16.1
PPLPPDKNDWHVEYMP,phage ELISA signal ratio,[2],15.6
QYMLMSLPEDDWATPH,phage ELISA signal ratio,[9],4.31
QEFWERYTIPMWVDSF,phage ELISA signal ratio,[2],13.7
EEMPWYFIEDWEMEMY,phage ELISA signal ratio,[4],10.6
YPEHQWLEQHMFQTVQ,phage ELISA signal ratio,[8],14.3
SQIQRYIDEAMTHQST,phage ELISA signal ratio,[3],13.4
YWTWDDFQEMFLRLER,phage ELISA signal ratio,[11],4.97
WQSWDDWDRPMHPMEN,phage ELISA signal ratio,[7],6.6
DMEQWWMELPQVPMYA,phage ELISA signal ratio,[2],23.1
QDWWETALPQEPWHVV,phage ELISA signal ratio,[9],22.7
YIQDWEMMDVWNTLVG,phage ELISA signal ratio,[4],18
PTEAEWGIWHDLPDYE,phage ELISA signal ratio,[2],10.1
EFDAMQAHWNVLHPEG,phage ELISA signal ratio,[9],8.19
FDPLWMALPEDKVHEM,phage ELISA signal ratio,[9],3.06
QKVHPWDDWDSPFMWF,phage ELISA signal ratio,[7],12.9
QIEYWNSMEQTWVQSQ,phage ELISA signal ratio,[1],9.82
GAWDWQLDQLLMQYLE,phage ELISA signal ratio,[3],4.72
YRWDRQPSQEAVSSKY,phage ELISA signal ratio,[5],4.04
YVTDLEMIETWNKFIN,phage ELISA signal ratio,[4],16.4
TEIALPWPDRAERAYL,phage ELISA signal ratio,[2],16.3
WGQMPLPVDMPETWNF,phage ELISA signal ratio,[2],21
EVEDMQWLEENWLVFW,phage ELISA signal ratio,[4],12
EWDWPSDHSWWEYIQH,phage ELISA signal ratio,[9],8.48
SKMDEWPPEPWELMKL,phage ELISA signal ratio,[7],4.23
WEWSPLPPDVETFSQI,phage ELISA signal ratio,[2],15.9
IDSYEHHSTGMVPLPD,phage ELISA signal ratio,[2],26.3
YYVLDSEMETIWQSIL,phage ELISA signal ratio,[4],15.3
QAVVPWQMPLPDWIVS,phage ELISA signal ratio,[2],18.4
LSTDFLQMEHFWNQQF,phage ELISA signal ratio,[9],3.07
MGYWDYLPPVPGETWG,phage ELISA signal ratio,[2],15.4
IEQAELIWMEYKKQTK,phage ELISA signal ratio,[8],6.73
DWVLYKEWVPQWPHNF,phage ELISA signal ratio,[14],17.1
WELSDYTLIQAYDQIM,phage ELISA signal ratio,[4],13.8
NDEWDHPFTFNPGVPP,phage ELISA signal ratio,[7],5.9
YIHDWEMFEHWENLWG,phage ELISA signal ratio,[4],9.27

# Source: the supplement of paper PMC7724964
